A selection: hits, their analogues and other compounds. The true share with any hit is near 5.9%.
ATXN2 expr inh – reduces ATXN2 reporter expression in HEK-293 cells | 360,000 tested, 0.72% active | HEK-293 ATXN2-luciferase reporter, luminescence, 24 h | Potency, µM (top dose mostly 57 µM), inactives show at the highest dose activity change, negative = inhibition, most hits filed as inhibitors | AID 1745845; also: % is scaled to controls: 0 for no effect and ±100 for the full control effect; nearly all actives have a fitted effect of over 55% in size
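qHTS (up to 57 uM final) was run with 24 h compound exposure of reporter cells at 37 °C. Each well was multiplexed: SteadyGlo luminescence measured ATXN2-luciferase expression after a fluorogenic Gly-Phe-AFC viability readout (25 uM final).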
HepG2 viability – kills HepG2 cells in TGF-b inhibitor counter-screen | HepG2 CAGA-GFP viability, ATP luminescence, 18 h | AID 588856 | Potency, µM (doses to about 46.1 µM), for inactives: top-dose activity change, negative = cytotoxicity, most hits filed as cytotoxic | 410,000 tested, 0.76% active
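CellTiter-Glo luminescence gave cytotoxicity after 18 hours at 37 degrees C. The cells were HepG2 CAGA-GFP in 1% FBS DMEM, stimulated with 500 pg/mL TGF-beta after compound addition. %Activity was normalised to no-cell wells (complete cell-killing) and DMSO (no toxicity), and curves were fitted and classified.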
TGFb SMAD3 inh – TGF-b pathway inhibition. HepG2 CAGA-GFP TGF-b/SMAD3 reporter, GFP fluorescence, 18 h; TGF-beta stimulated, 500 pg/mL final. Potency, µM (top dose mostly 46.1 µM), for the others: at the highest dose activity, negative = inhibition, hits mostly inhibitors. 410,000 tested, 1.2% active; also: % is scaled to controls: 0 for no effect and ±100 for the full control effect; nearly all actives have a fitted effect of over 65% in size
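Inhibition was scored as loss of TGF-beta-induced (500 pg/mL final, 18 hours, 37 degrees C) GFP in HEPG2 cells carrying a CAGA-GFP reporter, in DMEM with 1% FBS. Well GFP was summed per cell; Activity was normalised to unstimulated and stimulated DMSO wells, then concentration-response fitting.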
KB-V1 MDR tox – KB-V1 MDR subline cytotoxicity; KB-V1 MDR cells viability, CellTiter-Glo, 72 h; Potency, µM (top dose mostly 46.1 µM), most hits filed as cytotoxic; 400,000 tested, 3.4% active; AID 1347076; also: % is scaled to controls: 0 for no effect and ±100 for the full control effect; nearly all actives have a fitted effect of over 60% in size
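Drug-selected KB-V1 cells, grown in DMEM lacking phenol red with 10% FBS, receive compound titrations; after three days at 37 degrees C, surviving cell ATP is quantified by CellTiter-Glo luminescence and responses normalized and curve-fitted.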
KB-3-1 cytotox – KB-3-1 parental cell cytotoxicity; KB-3-1 viability, CellTiter-Glo ATP luminescence, 72 h; Potency, µM (highest dose often 46.1 µM), most hits filed as cytotoxic; 400,000 tested, 1.4% active; also: % is scaled to controls: 0 for no effect and ±100 for the full control effect; nearly all actives have a fitted effect of over 60% in size
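72 h, 37 °C compound treatment of KB-3-1 parental cells; CellTiter-Glo added, 10 min, luminescence read. Data corrected against DMSO-only plates and normalized before curve fitting.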
ATXN viability – viability counter-screen for ATXN expression inhibitors; S2 cells (HEK-293 line with an ATXN2-luciferase reporter) viability, CellTiter-Fluor protease fluorescence, 24 h; Potency, µM (top dose mostly 56.7 µM), actives largely listed as cytotoxic; 400,000 tested, 0.49% active; AID 651635; also: nearly all actives have a fitted effect of over 40% in size
Active calls of the source: *; i = inactive; ? = inconclusive; nt = no result given; [ ] = another dose, or the depositor's remark. Calls follow the shape of the dose curve; as a rule, active = well fitted curve in the direction sought with a large enough effect; inconclusive = small, poorly fitted or top-dose-only effect, or another doubt; inactive = no such curve, though single readings can be large; an effect the other way counts as inactive or inconclusive. Potency is read from the fitted curve at half-maximal effect.

SMILES	ATXN2 expr inh	HepG2 viability	TGFb SMAD3 inh	KB-V1 MDR tox	KB-3-1 cytotox	ATXN viability
O=C(CN1C(=O)C(=O)N(Cc2ccccc2)C1=O)Nc1cc(Cl)cc(Cl)c1	-20.9%	-23.6%	?	?	23.1µM*	i
Cc1ccccc1-c1nnc2c3ccccc3c(C)nn12	2.9%	-2.1%	12.0%	7.31µM*	?	i
COc1ccc(-c2n[nH]c(=S)n2/N=C/C=C/c2ccccc2OC)cc1	-5.3%	3.3%	-6.7%	18.4µM*	10.3µM*	i
CCOCCCn1c(=N)c(C(=O)NCc2ccc3c(c2)OCO3)cc2c(=O)n3cccc(C)c3nc21	?	-25.5%	-0.8%	i	6.51µM*	?
CCOc1ccc(N(C(=O)OC(C)(C)C)C(=O)c2ccc(O[Si](C)(C)C(C)(C)C)cc2)c(I)c1	nt	-5.0%	-22.8%	nt	nt	nt
Cc1oc(-c2ccc(Cl)cc2)nc1CN1CCC(C(=O)NCc2ccco2)CC1	-4.5%	-39.2%	7.0%	9.2µM*	i	i
COc1cc(OC)c2c(c1C(CCN1CCN(c3ccccc3)CC1)c1ccc(N(C)C)cc1)OC(=O)CC2c1ccc(N(C)C)cc1 (stereo not given)	nt	6.1%	-25.1%	nt	nt	nt
COc1ccc(S(=O)(=O)Oc2ccc3cccc(N)c3c2)cc1	1.5%	-7.2%	0.0%	?	?	i
CCCCCCCn1c(NC(=O)CC)nc2ccccc21	?	5.7%	?	9.2µM*	?	i
CCCCc1c(Cc2ccccc2)ncn1CCc1ccccc1OC	14.1µM*	nt	nt	18.4µM*	20.6µM*	nt
O=C1/C(=N\S(=O)(=O)c2cccs2)C([n+]2ccccc2)=C([O-])c2ccccc21	nt	-111.5%	2µM*	i	6.51µM*	11.2µM*
O=C(Nc1cccc(Cl)c1)C1CCCN1S(=O)(=O)c1cccc2cccnc12 (stereo not given)	nt	-2.3%	0.0%	nt	nt	nt
Cc1cccc(-n2c(=O)c3c4c(sc3n3c(C)nnc23)CCCC4)c1	-1.7%	7.1%	19.9%	i	i	i
CCOCCCNC(=O)c1ccc(NC(=O)N2CCCCc3ccccc32)cc1	11.2%	-0.2%	-21.9%	i	i	i
CCOc1ccc(-n2nc(CO)c(C(=O)NCC(C)O)n2)cc1 (stereo not given)	nt	11.7%	0.3%	nt	nt	nt
NC(=O)C1CCN(C(=O)c2cccc(S(=O)(=O)N3CCc4ccccc4C3)c2)CC1	9.1%	-1.6%	?	i	i	i
CN(c1ccc(C(=O)N2CCN(Cc3ccc4c(c3)OCO4)CC2)cc1)S(=O)(=O)c1ccccc1	-16.8%	-4.2%	-12.8%	i	i	?
COc1ccc(C2c3ccc4ccccc4c3Oc3ncn(CCCN(C)C)c(=N)c32)cc1 (stereo not given)	?	-169.1%	?	?	?	?
NC(=O)c1cc(C(=O)c2cccc(Cl)c2Cl)c[nH]1	3.6%	-18.9%	-1.8%	?	i	i
COc1ccc(-c2cn(-c3ccc(SC(F)F)cc3)c3[n+]2CCC3)cc1OC	-15.8%	-1.5%	?	i	i	i
COc1ccc(C2c3c(ncn(CCN4CCOCC4)c3=N)Oc3ccc4ccccc4c32)cc1OC (stereo not given)	?	14.1µM*	?	23.1µM*	?	nt
COc1cc(C(=O)Nc2sc3c(c2C#N)CCCC3)c(Br)c(OC)c1OC	nt	-13.7%	-23.7%	nt	nt	nt
Cc1ccc(S(=O)(=O)N(C)Cc2nc(-c3ccccc3)oc2C)cc1	-18.5%	-4.2%	-13.6%	i	i	?
COc1cc(C2CC(=O)Nc3n[nH]c(-c4ccccc4)c32)cc(OC)c1OC (stereo not given)	1.5%	-7.7%	16.7%	i	20.6µM*	?
COc1ccc(Br)cc1CNC(=O)C(C)n1nc(C)n2c(cc3occc32)c1=O (stereo not given)	nt	-14.6%	nt	nt	nt	nt
SMILES	ATXN2 expr inh	HepG2 viability	TGFb SMAD3 inh	KB-V1 MDR tox	KB-3-1 cytotox	ATXN viability
COc1cccc(-c2ccnc(-n3ncc(C(=O)NCc4cccnc4)c3C3CC3)n2)c1	nt	nt	nt	nt	nt	i
Cn1c(NC(=O)c2cccnc2)nc2ccccc21	30.0%	-30.5%	0.2%	16.4µM*	i	i
COc1cc(-c2ccc(=O)[nH]n2)ccc1OC(F)F	8.6%	-8.8%	0.5%	0.0517µM*	0.461µM*	i
Cc1ccc2c(c1)CN(C(=O)CC(c1ccccc1)c1ccco1)CC(C)O2 (stereo not given)	nt	nt	nt	nt	nt	i
Cc1ccc(C2Oc3ccccc3C3=C2C(c2cccs2)n2ncnc2N3)cc1 (stereo not given)	-22.7%	-23.6%	0.0%	i	9.2µM*	i
Cc1cc(C)cc(N(C)S(=O)(=O)c2nnc(NC(=O)COc3ccc(C)c(C)c3)s2)c1	nt	-26.2%	0.0%	nt	nt	nt
CCc1cc(-c2nnn(CCC3COCCO3)c2CC)cc(CC)c1-c1cn(Cc2ccc3ccccc3c2)nn1 (stereo not given)	-23.5%	-18.8%	-1.2%	5.8µM*	?	i
Cn1cnc(S(=O)(=O)N2CCCC(C(=O)NCc3ccc(Cl)cc3)C2)c1 (stereo not given)	nt	2.6%	5.2%	nt	nt	nt
CCO[C@@H]1OC(C(=O)N2CCN(Cc3ccccc3)CC2)=C[C@H](c2ccc(C(F)(F)F)cc2)[C@H]1CCCO	0.0%	-32.6%	12.6µM*	?	?	?
Cc1c(C(=O)N2CCCCC2)sc2ncnc(NCCc3ccccn3)c12	nt	nt	nt	nt	nt	i
FC(F)Sc1ccc(-n2cc(-c3ccccc3)[n+]3c2CCC3)cc1	-7.1%	-3.1%	1.1%	i	14.6µM*	i
COc1ccc(OC)c(N(CCN2C(=O)c3ccccc3C2=O)C(=O)CCl)c1	nt	-55.7%	?	?	?	1.58µM*
O=C(C[n+]1cccc2cccc(O)c21)c1ccccc1	nt	1.9%	26.9%	i	i	nt
CC(C)(C)NC(=O)c1ccc2c(c1)C1C3CCC(C3)C1C(c1ccccc1)N2 (stereo not given)	7.6%	5.5%	20.2%	i	i	i
CCOc1cccc2sc(N(CCN(C)C)C(=O)/C=C/c3cccs3)nc12	?	-67.6%	?	i	i	?
CC1(C)COC(/C=C/c2ccc([N+](=O)[O-])cc2)=N1	-10.4%	-39.2%	?	20.6µM*	?	?
COc1cc(C(=O)NC(=S)Nc2ccc(Cc3ccncc3)cc2)cc(OC)c1OC	-20.9%	-24.8%	?	i	i	i
CCc1c(C)nc(SCCOc2ccc(OC(C)C)cc2)[nH]c1=O	-4.2%	12.8%	-4.2%	i	i	i

Screens (PubChem)
